# Measurements reported in PubChem BioAssay (NCI).
# This is part of a sample that, as a whole, favours compounds with a hit. Of some 83,000 tested, about 20% had one in any assay.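 96-well plates, one dose, 48 hours. Percent growth reported; active if below 10.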 Calls of active or inactive are those of the source.
# System: SF-539 CNS
# Test: NCI-60 one-dose screen, 48 h (100 = growth as untreated, 0 = no growth, -100 = all killed)
# Details: 10 µM unless noted
row,SMILES,growth
1,CN(c1ncccc1CNc1nc(Nc2ccc3c(c2)CC(=O)N3)ncc1C(F)(F)F)S(C)(=O)=O,-36% (active)
2,COc1cc2nccc(Oc3ccc(NC(=O)Nc4cc(C)on4)c(Cl)c3)c2cc1OC,-50.3% (active)
3,COc1cccc(Nc2ncnn3ccc(CN4CC[C@@H](N)[C@H](O)C4)c23)c1,-2.77% (active)
4,Cc1nc2cc(-c3nn(C(C)C)c4ncnc(N)c34)ccc2o1,-61.7% (active)
5,C[C@@H](N)c1ccc(C(=O)Nc2ccnc3[nH]ccc23)cc1,11.1% (inactive)
6,NC(=O)c1c(OCc2c(F)cc(Br)cc2F)nsc1NC(=O)NCCCCN1CCCC1,-92% (active)
7,CC(=O)OC(C(=O)c1ccccc1)c1ccccc1 (centres undefined),114% (inactive)
8,O=C1NC(=O)[C@@H](c2cn3c4c(cccc24)CCC3)[C@@H]1c1c[nH]c2ccccc12,-17.3% (active)
9,CCN(CC)c1cc2oc3cc(N)cc(=N)c-3nc2cc1C,1.94% (active)
10,CC(=O)C1CC(C)CCC1C(C)C (centres undefined),102% (inactive)
11,CCN1CCN(Cc2ccc(-c3cc4c(N[C@H](C)c5ccccc5)ncnc4[nH]3)cc2)CC1,60.5% (inactive)
12,O=c1[nH]c([C@@H]2CCCN2)nc2c1oc1ccc(Cl)cc12,12.6% (inactive)
13,C=CC(=O)Nc1cccc(Oc2nc(Nc3ccc(N4CCN(C)CC4)cc3)nc3ccsc23)c1,-92.9% (active)
14,CCS(=O)(=O)N1CCN(c2ccc(Nc3ncc(C(N)=O)c(NC4CC4)n3)cc2)CC1,53.5% (inactive)
15,O=C(COc1ccc(/C=C2\Cc3ccc(Cl)cc3C2=O)cc1)Nc1nccs1,96.8% (inactive)
16,CC(C)(C)c1cnc(CSc2cnc(NC(=O)C3CCNCC3)s2)o1,-33.1% (active)
17,CS(=O)(=O)CCNCc1ccc(-c2ccc3ncnc(Nc4ccc(OCc5cccc(F)c5)c(Cl)c4)c3c2)o1,-91% (active)
18,Cc1cc(O)cc(-c2c(-c3ccnc(-c4cccnc4)c3)cnn2C)c1,42.7% (inactive)
19,CN1CCN(c2nc(C3=C(c4c[nH]c5ccccc45)C(=O)NC3=O)c3ccccc3n2)CC1,92.2% (inactive)
20,CC(=O)NCC(=O)N1[C@@H]2CC[C@H]1c1ccc(Nc3ncc(C(F)(F)F)c(NC4CCC4)n3)cc12,11.2% [2.5 µM] (inactive)
21,Cc1cc([C@@H](C)Nc2ccccc2C(=O)O)c2nc(N3CCOCC3)cc(=O)n2c1,19.7% (inactive)
22,Cc1cc(Oc2ccccc2)ccc1Nc1ncnc2ccc(-c3cnc(Cl)c(NS(C)(=O)=O)c3)cc12,-15.3% (active)
23,CCN(CC)CCNC(=O)c1c(C)[nH]c(/C=C2\C(=O)Nc3ccc(F)cc32)c1C,-88.8% (active)
24,O=C(Nc1cnn2ccc(N3CCC[C@@H]3c3cc(F)ccc3F)nc12)N1CC[C@H](O)C1,77.4% (inactive)
25,COc1ccc(F)c(F)c1C(=O)c1cnc(NC2CCN(S(C)(=O)=O)CC2)nc1N,-33.8% (active)
26,CN1C/C=C\CCOc2cccc(c2)-c2ccnc(n2)Nc2cccc(c2)C1,-91.8% (active)

# System: UACC-257 melanoma
# Test: as above
# Details: 10 µM unless noted
row,SMILES,growth
1,COCc1c(-c2ccc(NC(=O)Nc3cc(C(F)(F)F)ccc3F)c(F)c2)c2c(N)ncnn2c1CN1CCOCC1,-9.75% (active)
2,COC(=O)[C@@H](NC(=O)[C@@H](OC)[C@@H]1Cc2cc3cc(OC4CC(OC5CC(O)C(O)C(C)O5)C(O)C(C)O4)c(C)c(O)c3c(O)c2C(=O)[C@H]1OC1CC(OC2CC(OC3CC(C)(O)C(O)C(C)O3)C(O)C(C)O2)C(O)C(C)O1)C(C)C (some centres undefined),3.21% (active)
3,Cc1ccc(Nc2nccc(N(C)c3ccc4c(C)n(C)nc4c3)n2)cc1S(N)(=O)=O,-6.96% (active)
4,CCN(CCO)CCCOc1ccc2c(Nc3cc(CC(=O)Nc4cccc(F)c4)[nH]n3)ncnc2c1,-23.2% (active)
5,COc1ccc(Cc2cc(-c3ccccc3C)n[nH]c2=O)cc1,119% (inactive)
6,Clc1ccc(C(Cn2ccnc2)OCc2ccsc2Cl)c(Cl)c1 (centres undefined),59.7% (inactive)
7,COc1ccc(/C(C)=C(\c2ccc(Cl)cc2)c2ccc(OCCN3CCCCCC3)cc2)cc1,58.3% (inactive)
8,CCCCCc1ccc(C)cc1OC(=O)CCl,107% (inactive)
9,COc1ccc(-c2ccc3ncc4c(c3c2)n(-c2ccc(N3CCNCC3)c(C(F)(F)F)c2)c(=O)n4C)cn1,-72.2% (active)
10,COc1cc(OC)c(/C=C/S(=O)(=O)Cc2ccc(OC)c(NCC(=O)O)c2)c(OC)c1,48.7% (inactive)
11,COC1CCC(N2C(=O)CNc3ncc(-c4ccc(C(C)(C)O)nc4)nc32)CC1 (centres undefined),-15.8% (active)
12,C[C@@H](Oc1cc(-n2cnc3ccc(CN4CCN(C)CC4)cc32)sc1C(N)=O)c1ccccc1C(F)(F)F,-25.5% (active)
13,CN(c1ncccc1CNc1nc(Nc2ccc3c(c2)CC(=O)N3)ncc1C(F)(F)F)S(C)(=O)=O,-29.1% (active)
14,COc1cc2nccc(Oc3ccc(NC(=O)Nc4cc(C)on4)c(Cl)c3)c2cc1OC,19.6% (inactive)
15,COc1cccc(Nc2ncnn3ccc(CN4CC[C@@H](N)[C@H](O)C4)c23)c1,76.1% (inactive)
16,Cc1nc2cc(-c3nn(C(C)C)c4ncnc(N)c34)ccc2o1,-45.3% (active)
17,C[C@@H](N)c1ccc(C(=O)Nc2ccnc3[nH]ccc23)cc1,68.9% (inactive)
18,NC(=O)c1c(OCc2c(F)cc(Br)cc2F)nsc1NC(=O)NCCCCN1CCCC1,-80.3% (active)
19,CC(=O)OC(C(=O)c1ccccc1)c1ccccc1 (centres undefined),107% (inactive)

row,SMILES,growth
1,O=C1NC(=O)[C@@H](c2cn3c4c(cccc24)CCC3)[C@@H]1c1c[nH]c2ccccc12,38.5% (inactive)
2,CCN(CC)c1cc2oc3cc(N)cc(=N)c-3nc2cc1C,32.9% (inactive)
3,CC(=O)C1CC(C)CCC1C(C)C (centres undefined),111% (inactive)
4,CCN1CCN(Cc2ccc(-c3cc4c(N[C@H](C)c5ccccc5)ncnc4[nH]3)cc2)CC1,-5.38% (active)
5,O=c1[nH]c([C@@H]2CCCN2)nc2c1oc1ccc(Cl)cc12,64.6% (inactive)
6,C=CC(=O)Nc1cccc(Oc2nc(Nc3ccc(N4CCN(C)CC4)cc3)nc3ccsc23)c1,-80.8% (active)
7,CCS(=O)(=O)N1CCN(c2ccc(Nc3ncc(C(N)=O)c(NC4CC4)n3)cc2)CC1,101% (inactive)
8,O=C(COc1ccc(/C=C2\Cc3ccc(Cl)cc3C2=O)cc1)Nc1nccs1,98.5% (inactive)
9,CC(C)(C)c1cnc(CSc2cnc(NC(=O)C3CCNCC3)s2)o1,-25.5% (active)
10,CS(=O)(=O)CCNCc1ccc(-c2ccc3ncnc(Nc4ccc(OCc5cccc(F)c5)c(Cl)c4)c3c2)o1,-94.1% (active)
11,Cc1cc(O)cc(-c2c(-c3ccnc(-c4cccnc4)c3)cnn2C)c1,83.1% (inactive)
12,CN1CCN(c2nc(C3=C(c4c[nH]c5ccccc45)C(=O)NC3=O)c3ccccc3n2)CC1,-20% (active)
13,CC(=O)NCC(=O)N1[C@@H]2CC[C@H]1c1ccc(Nc3ncc(C(F)(F)F)c(NC4CCC4)n3)cc12,59.8% [2.5 µM] (inactive)
14,Cc1cc([C@@H](C)Nc2ccccc2C(=O)O)c2nc(N3CCOCC3)cc(=O)n2c1,32.8% (inactive)
15,Cc1cc(Oc2ccccc2)ccc1Nc1ncnc2ccc(-c3cnc(Cl)c(NS(C)(=O)=O)c3)cc12,6.42% (active)
16,CCN(CC)CCNC(=O)c1c(C)[nH]c(/C=C2\C(=O)Nc3ccc(F)cc32)c1C,-40.4% (active)
17,O=C(Nc1cnn2ccc(N3CCC[C@@H]3c3cc(F)ccc3F)nc12)N1CC[C@H](O)C1,70.8% (inactive)
18,COc1ccc(F)c(F)c1C(=O)c1cnc(NC2CCN(S(C)(=O)=O)CC2)nc1N,-28% (active)
19,CN1C/C=C\CCOc2cccc(c2)-c2ccnc(n2)Nc2cccc(c2)C1,-73.7% (active)
